Laboratory results reported in PubChem BioAssay AID1347131 (National Center for Advancing Translational Sciences (NCATS), 2019).
Out of some 410,000 compounds screened, about 2,000 (0.49%) were called active. Where a call stands in place of a potency, no number is given. Inconclusive results (about 8%) are left out. Calls follow the shape of the full dose curve; tested in HEK293 reporter line. The full list was thinned out, with actives kept by preference.
Potency is read from the fitted curve at half-maximal effect.

Test: qHTS Assay for Foot and Mouth Disease Virus Antivirals: Primary Screen against the MLPCN compound library; also: nearly all actives have a fitted effect of over 55% in size
Details: FMDV antiviral cell-based qHTS; series mostly up to 57.9 µM
With `CCCNNC(=O)C(O)(c1ccccc1)c1ccccc1` the Potency was “inactive”.
In the case of `COc1cccc(C(=O)Nc2cccc(-c3nnc(-c4ccccc4)o3)c2)c1`, the Potency is reported as “inactive”.
With `COc1ccc(Oc2ncc3nc(-c4ccc(Cl)cc4)c(=O)n(CCC#N)c3n2)cc1` the Potency was “inactive”.
With `CCOC(=O)CC1(C)NC(C(=O)O)C(C)(C)S1` (centres undefined) the Potency was “inactive”.
With `COc1cc(CNCc2ccccn2)ccc1OCc1ccccc1Cl` the Potency was “inactive”.
In the case of `Cc1noc(C)c1COc1ccc(C(=O)N2CCN(c3ccccn3)CC2)cc1`, the Potency is reported as “inactive”.
With `COc1cc(NC(=O)c2ccc3oc(=O)c(S(=O)(=O)c4ccccc4)cc3c2)cc(OC)c1` the Potency was “inactive”.
In the case of `Cn1c(=O)n(C)c2cc(C(=O)Nc3ccc4c(c3)OCO4)ccc21`, the Potency is reported as “inactive”.
In the case of `CCc1c(C)c2ccc(O)c(CN3CCN(c4ccccc4)CC3)c2oc1=O`, the Potency is reported as “inactive”.
For `CCc1nc(SCc2cccnc2)c2c(=O)n(C)c(=O)n(C)c2n1`, the Potency was “inactive”.
With `O=C(CSc1nnc(NC(=O)c2ccc3c(c2)OCO3)s1)NCc1ccco1` the Potency was 17.8 µM (active).
With `Cc1ccc(S(=O)(=O)N(C)CC(=O)Nc2ccncc2)cc1` the Potency was “inactive”.
With `O=C(Nc1ccccn1)C(F)(F)C(F)(F)C(F)(F)C(F)(F)C(=O)Nc1ccccn1` the Potency was “inactive”.
For `COc1ccc(CCCc2nnc(SCC(=O)Nc3cccc(C)c3)o2)cc1`, the Potency was “inactive”.
With `COc1ccc(CCNc2nc(-c3ccc(OC)c(OC)c3)cc(C(F)(F)F)n2)cc1OC` the Potency was “inactive”.
In the case of `O=C(NC(=S)Nc1ccc2c(c1)OCO2)c1ccc(Cl)cc1`, the Potency is reported as “inactive”.
In the case of `O=C(CCCCCN1C(=O)c2ccccc2C1=O)Nc1cccc(O)c1`, the Potency is reported as “inactive”.
In the case of `COc1ccc(-c2nsc3c(N4CCCCC4C)ncnc23)cc1` (centres undefined), the Potency is reported as “inactive”.
With `COc1cc(OC)cc(C(=O)N[C@H](C(=O)Nc2nc3ccccc3[nH]2)C(C)C)c1` the Potency was “inactive”.
For `O=C(Nc1ccc(Cl)cc1)Nc1ccccc1C(=O)O`, the Potency was 10 µM (active).
For `O=C(NCCc1ccc(F)cc1)C(=O)NCC(c1cccs1)S(=O)(=O)c1ccccc1` (centres undefined), the Potency was “inactive”.
For `CC(=O)Nc1ccc(S(=O)(=O)Nc2nc3ccccc3s2)cc1`, the Potency was “inactive”.
With `Cc1ccc(-c2ccnc3nc(Sc4ncc(C(F)(F)F)cc4Cl)nn23)cc1` the Potency was “inactive”.
With `CCCNC(=O)c1ccc(-c2nc3ccccc3s2)s1` the Potency was 14.1 µM (active).
With `O=C(CN1CCN(S(=O)(=O)c2ccc(Cl)cc2)CC1)Nc1ccc2c(c1)OCCO2` the Potency was “inactive”.
With `Cc1ccc(C(=O)Nc2ccccc2C(=O)O)cc1S(=O)(=O)Nc1ccccc1` the Potency was “inactive”.
In the case of `Cc1ccc(C(=O)Cn2c3c(sc2=N)CCCC3)cc1`, the Potency is reported as 7.94 µM (active).
For `c1ccc(C2=Nn3c(nnc3-c3ccccn3)SC2)cc1`, the Potency was “inactive”.
In the case of `Cc1ccc(-c2ccc(=O)n(Cc3cc(C)ccc3C)n2)cc1`, the Potency is reported as “inactive”.
With `CCOC(=O)c1ccc[n+](C(C)C(=O)c2ccc(-c3ccccc3)cc2)c1` (centres undefined) the Potency was “inactive”.
For `CCc1cc(C(=O)N2CCCC(C(=O)c3ccc(Cl)cc3)C2)no1` (centres undefined), the Potency was “inactive”.
With `COc1cc(SC)ccc1C(=O)Nc1ccc(Br)cn1` the Potency was 8.91 µM (active).
With `Cc1cc(C)c(NS(=O)(=O)c2ccc3c(c2)NC(=O)CC(=O)N3)c(C)c1` the Potency was “inactive”.
In the case of `CCN1CCN(C(=O)c2ccc(NS(=O)(=O)c3ccccc3)cc2)CC1`, the Potency is reported as “inactive”.
With `Cc1ccccc1C(=O)N1CCC(C(=O)Nc2cc(C(F)(F)F)ccc2N2CCCC2)CC1` the Potency was “inactive”.
With `CN(C)S(=O)(=O)N1CCC(Oc2cccc(C(=O)NCCC3=CCCCC3)c2)CC1` the Potency was “inactive”.
In the case of `Cc1oc(-c2ccccc2F)nc1CS(=O)(=O)CC(=O)NC1CCCC(C)C1C` (centres undefined), the Potency is reported as “inactive”.
For `COC1=CC(=O)c2ccccc2C1=O`, the Potency was “inactive”.
For `COc1ccc2nc(NC(=O)c3ccco3)sc2c1`, the Potency was 15.8 µM (active).
In the case of `COc1ccc(N(C)S(=O)(=O)c2cccc(C(=O)Nc3nc(C)c(C(C)=O)s3)c2)cc1`, the Potency is reported as “inactive”.
With `Cc1ccc(C)c(N2CCN(C(=O)c3ccc(N4CCCC4=O)cc3)CC2)c1` the Potency was “inactive”.
In the case of `COc1ccc(-c2cc(=NC(CC(C)C)C(=O)O)c3cc(C)ccc3o2)cc1` (centres undefined), the Potency is reported as “inactive”.
For `O=C(c1ccco1)N1CCN(c2c([N+](=O)[O-])nn(-c3cccc(Cl)c3)[n+]2[O-])CC1`, the Potency was “inactive”.
With `Cc1nn2cnnc2c(C)c1Cc1ccc(Cl)cc1` the Potency was “inactive”.
In the case of `COC(=O)c1ccc(CSc2ccc3nnc(-c4ccc(F)cc4)n3n2)o1`, the Potency is reported as “inactive”.
With `O=C(c1ccco1)N1CCN(c2ncnc3c(-c4ccc(Cl)cc4)nsc23)CC1` the Potency was “inactive”.
In the case of `O=C(/C=C/Nc1ccccc1)c1ccccc1`, the Potency is reported as 7.94 µM (active).
In the case of `CCCn1nc(C(=O)Nc2nc(-c3ccccn3)cs2)c2ccccc2c1=O`, the Potency is reported as “inactive”.
For `O=C(Nc1cccc(-c2ccc(N3CCCCC3)nn2)c1)C(F)(F)F`, the Potency was 14.1 µM (active).
For `O=C(COc1ccc(Br)cc1)N1CCN(c2ccccc2)CC1`, the Potency was “inactive”.
In the case of `CSc1nc2ccc(NC(=O)c3ccccn3)cc2s1`, the Potency is reported as 15.8 µM (active).
In the case of `CC(=O)c1ccc(-c2cc([C@H]3[C@H]4C=CC[C@@H](C)[C@@H]4C(=O)N3Cc3ccccc3)ccc2F)cc1`, the Potency is reported as “inactive”.
In the case of `CC(C)(C)OC(=O)C[C@@H]1C/C=C\C[C@@H](CC(=O)N[C@@H](CO)Cc2ccccc2)C(=O)NC[C@@H](c2ccccc2)OC1=O`, the Potency is reported as “inactive”.
In the case of `Cc1cc(N2CCN(C(=O)c3ccco3)CC2)n2nc(-c3cccc(Cl)c3)cc2n1`, the Potency is reported as 22.4 µM (active).
In the case of `Cc1nn2cc(-c3ncc(C(F)(F)F)cc3Cl)cnc2c1Br`, the Potency is reported as 8.91 µM (active).
For `Cc1cccc(-n2c(O)c(C=Nc3ccccc3)c3ccccc3c2=O)n1`, the Potency was “inactive”.
With `Cc1ccc2[nH]c(CSc3nnc(NC(=O)c4ccccc4F)s3)cc(=O)c2c1` the Potency was “inactive”.
With `CC(=O)N(Cc1cc2cc(C)ccc2[nH]c1=O)c1cccc(C)c1C` the Potency was “inactive”.
In the case of `CC(=O)c1cccc(NS(=O)(=O)c2ccc(N/C=C\C(=O)c3ccc(C)cc3)cc2)c1`, the Potency is reported as “inactive”.
In the case of `COC(=O)C1=C(C)N(c2cccc3ccccc23)C(=O)C1`, the Potency is reported as “inactive”.
With `CN1/C(=C\C(=O)COC(=O)CNC(=O)c2ccc3ccccc3c2)C(C)(C)c2ccccc21` the Potency was “inactive”.
With `C=CCc1ccccc1OCC(O)CN1CCN(c2ccccc2OC)CC1` (centres undefined) the Potency was “inactive”.
In the case of `COc1ccc(-c2csc(N3C(=O)CNC3=S)n2)cc1`, the Potency is reported as 10 µM (active).
In the case of `COc1ccc(C=NNc2nc3ccccc3s2)cc1`, the Potency is reported as 15.8 µM (active).
With `CC1C/C(=N/Nc2ccc([N+](=O)[O-])cc2[N+](=O)[O-])CC(C)(C)C1` (centres undefined) the Potency was “inactive”.
In the case of `Cc1ccc(NC(=O)C(=O)NCC2(c3ccccc3)CCCC2)cc1C`, the Potency is reported as “inactive”.
In the case of `COc1ccc(Nc2ccc(N3C(=O)CC(C)C3=O)cc2[N+](=O)[O-])cn1` (centres undefined), the Potency is reported as “inactive”.
In the case of `c1ccc(-c2cn3c(n2)-c2ccccc2C3)cc1`, the Potency is reported as 7.94 µM (active).
For `N#Cc1c(/N=C/c2cccs2)sc2c1CCCCC2`, the Potency was 25.1 µM (active).
For `COc1ccc(NS(=O)(=O)c2ccc(-n3cccn3)cc2)cc1OC`, the Potency was “inactive”.
For `COc1cccc2cc(C(=O)NCc3ccc(Cl)cc3)c(=N)oc12`, the Potency was “inactive”.
For `COc1ccccc1S(=O)(=O)Cc1ccc(C(=O)NCc2ccc3c(c2)OCO3)o1`, the Potency was “inactive”.
For `O=C(CCCOc1ccc(Cl)cc1)NCC1CCCO1` (centres undefined), the Potency was “inactive”.
With `COc1ccc(CCNC(=O)/C(C#N)=C/c2ccc(OCC(=O)NCC3CCCO3)cc2)cc1OC` (centres undefined) the Potency was “inactive”.
In the case of `Clc1cc(Br)ccc1OCCCNCc1ccccc1`, the Potency is reported as “inactive”.
In the case of `Cc1ccccc1-n1c(SCc2c(C)noc2C)nnc1-c1c[nH]c2ccccc12`, the Potency is reported as “inactive”.
With `Cc1ccc(C(=O)COC(=O)c2cccc(NC(=O)c3ccc([N+](=O)[O-])cc3[N+](=O)[O-])c2)cc1` the Potency was 20 µM (active).
For `CCCc1cnc(N2CCN(C(=O)c3ccc(F)cc3)CC2)nc1`, the Potency was “inactive”.
In the case of `Cc1ccc(NC(=O)c2ccc(NC(=O)c3ccccc3)cc2)cc1C`, the Potency is reported as “inactive”.
In the case of `CCOc1cccc(C(=O)Nc2ccc(S(=O)(=O)N(Cc3ccccc3)c3ccccc3)cc2)c1`, the Potency is reported as “inactive”.
In the case of `COc1ccc(-c2nc(NC(=O)c3c(C)noc3C)sc2C)cc1`, the Potency is reported as “inactive”.
In the case of `COC(=O)c1c(C)oc(C)c1S(=O)(=O)NCC1CC1`, the Potency is reported as “inactive”.
In the case of `COc1ccc(-c2cccc([C@H]3[C@@H]4C=CC[C@@H](C)[C@@H]4C(=O)N3Cc3ccccc3)c2)cc1`, the Potency is reported as “inactive”.
For `O=C(CCCc1nc2ccccc2s1)N1CCN(S(=O)(=O)c2cccs2)CC1`, the Potency was 25.1 µM (active).
For `COc1ccc(-c2cc(C(=O)N3CCCCC3)no2)cc1OC`, the Potency was “inactive”.
For `Cc1cc2nc(-c3nnnn3Cc3ccccc3)c(=O)[nH]c2cc1C`, the Potency was “inactive”.
With `CC(=O)c1sc(NC(=O)c2cc(-c3ccccc3)nn2-c2ccccc2)nc1C` the Potency was “inactive”.
In the case of `O=C1CN=C(c2ccc(Br)cc2)c2c(sc3c2CCCC3)N1CCN1CCCCC1`, the Potency is reported as “inactive”.
In the case of `COc1ccc(NC(=O)c2sc3nc(-c4cc5cccc(OC)c5oc4=O)[nH]c(=O)c3c2C)cc1`, the Potency is reported as “inactive”.
In the case of `COc1cc2[nH]c(=S)nc(NC3CCCCCC3)c2cc1OC`, the Potency is reported as “inactive”.
With `COc1ccccc1CNC(=O)c1ccc(CS(=O)(=O)c2ccccc2C)o1` the Potency was “inactive”.
In the case of `O=C1Nc2ccc(Br)cc2/C1=C/C(=O)c1ccccc1`, the Potency is reported as “inactive”.
In the case of `Cc1ccc(-c2nc3cc(NC(=O)C(C)C)ccc3o2)cc1C`, the Potency is reported as 22.4 µM (active).
With `COc1ccccc1N/C=C/c1onc(C)c1[N+](=O)[O-]` the Potency was 12.6 µM (active).
In the case of `O=C(NCc1ccccn1)c1ccccc1OCc1ccc(Cl)cc1Cl`, the Potency is reported as “inactive”.
With `O=C(CCS(=O)(=O)c1ccc(Br)cc1)N1CCN(c2ccccc2F)CC1` the Potency was “inactive”.
For `COc1ccccc1N=C1SCC(=O)N1c1ccccc1OC`, the Potency was “inactive”.
For `FC(F)(F)c1ccccc1N1CC1c1ccncc1` (centres undefined), the Potency was “inactive”.
With `CCOc1ccc(S(=O)(=O)N2CCN(C(=O)c3cc(C4CC4)nn3-c3ccccc3)CC2)cc1` the Potency was “inactive”.
